# Cruzain Triton: inhibitors of Trypanosoma cruzi cruzain with detergent; AID 1478; purified cruzain, Z-FR-AMC fluorescence, 0.01% Triton; P25779; 0.43% of 200,000 active; Potency, µM, inactives show max response, negative = inhibition, usual class: inhibitors;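 also: plate controls were neutral wells for no effect and buffer without enzyme for full effect; nearly all actives have a fitted effect of over 40% in size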
#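 Read-out: AMC fluorescence (360 nm excitation, 450 nm emission), four reads over 2 min, first-to-third difference used. Conditions: cruzain 1.5 nM, Z-FR-AMC 2 uM, pH 5.5 acetate, 5 mM DTT, 0.01% Triton X-100.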
# Cruzain inh noDet: inhibitors of Trypanosoma cruzi cruzain without detergent; P25779; purified cruzain, Z-FR-AMC fluorescence, no detergent; Potency, µM, for the others: max response, negative = inhibition, hits mostly inhibitors; 2.3% of 200,000 active; AID 1476;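 also: plate controls were enzyme without inhibitor for no effect and buffer without enzyme for full effect; nearly all actives have a fitted effect of over 40% in size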
#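 Detergent-free condition (0.00005% Triton X-100) in acetate buffer pH 5.5 with DTT. 1.5 nM enzyme and compound were pre-mixed 15 min, then 2 uM Z-FR-AMC substrate added; reaction progress from fluorescence change between first and third reads (60 s).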
# Papain inh: counter-screen for cruzain inhibitors: papain inhibition | shares compounds with Cruzain Triton | purified papain, Z-FR-AMC fluorescence cleavage | Potency, µM, for the others: max response, negative = inhibition, usual class: inhibitors | 41% of 410 active | AID 2161;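 also: 0% = no-compound wells and -100% = no-enzyme wells; nearly all actives have a fitted effect of over 35% in size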
# Target sequence (P00784 whole entry, looked up): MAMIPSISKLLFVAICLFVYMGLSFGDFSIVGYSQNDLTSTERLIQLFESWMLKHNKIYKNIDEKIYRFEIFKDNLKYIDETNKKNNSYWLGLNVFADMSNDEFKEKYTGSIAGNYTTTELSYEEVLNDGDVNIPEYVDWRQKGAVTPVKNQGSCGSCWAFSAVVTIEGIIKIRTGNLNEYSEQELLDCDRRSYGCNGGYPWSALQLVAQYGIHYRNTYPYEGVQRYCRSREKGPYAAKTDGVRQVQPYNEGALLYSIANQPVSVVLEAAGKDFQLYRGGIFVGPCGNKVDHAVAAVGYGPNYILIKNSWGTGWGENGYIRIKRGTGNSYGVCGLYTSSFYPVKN
# Numbers without * were called inactive; ? = inconclusive; · = not tested or not shown. Shown are actives, neighbours in structure and some others; about 2.4% of the full set was active somewhere. Calls follow the shape of the dose curve; as a rule, active = well fitted curve in the direction sought with a large enough effect; inconclusive = small, poorly fitted or top-dose-only effect, or another doubt; inactive = no such curve, though single readings can be large; an effect the other way counts as inactive or inconclusive. Potency is read from the fitted curve at half-maximal effect.
SMILES,Cruzain Triton,Cruzain inh noDet,Papain inh
COc1cccc(-c2nn3c(-c4cc(C)[nH]n4)nnc3s2)c1,2%,3%,1%
N#CCCn1c(=O)c(-c2ccc(F)cc2)nc2cnc(Oc3cccc(Cl)c3)nc21,4%,-3%,·
Cc1oc2ncn(C)c(=O)c2c1C(=O)N(C)c1ccccc1F,2%,-4%,·
CCNc1ncc2nc(-c3ccccc3)c(=O)n(CCC#N)c2n1,-8%,29%,·
C#CCn1c(=NC(=O)c2ccc(Br)s2)sc2cc(NC(C)=O)ccc21,-12%,-18%,·
COC(=O)c1c(NS(=O)(=O)c2ccc3ccccc3c2)sc2c1CCCC2,1%,?,·
CC/C=C1/OC(=O)c2ccccc21,6%,0%,·
C=CCn1c(SCC(=O)N2CCCC2)nc2scc(-c3cccs3)c2c1=O,-1%,2%,·
CCOC(=O)C1CCCN(C(=O)c2ccc3c(c2)N(Cc2cccc(Cl)c2)C(=O)c2ccccc2S3(=O)=O)C1 (stereo not drawn),-3%,?,·
COc1ccc(C(=O)CSc2nnc(-c3cc(C)on3)o2)cc1,-5%,-16%,·
COC(=O)Cn1c(=NC(=O)c2ccc(Cl)s2)sc2cc(C)ccc21,22µM*,20µM*,14µM*
Cc1ccc(CNC(=O)C2CCN(S(=O)(=O)c3c(C)noc3/C=C/c3cccs3)CC2)cc1,-5%,0%,·
CCC1CCCCN1C(=O)Cn1c(=O)n(-c2ccccc2C(F)(F)F)c(=O)c2c(C)c(C(=O)N(C)C)sc21 (stereo not drawn),2%,?,·
COc1ccc2nc(NC(=O)C3CCN(S(=O)(=O)c4cccs4)CC3)sc2c1,-1%,?,·
Cc1ccc(CCNC(=O)CCSCc2ccc(Cl)cc2)cc1,1%,0%,·
Cc1c(Cl)cccc1NC(=O)CSc1cc(-c2ccccc2)ncn1,-1%,-7%,·
CC(=O)N1CCc2cc(S(=O)(=O)NC(Cc3ccccc3)C(=O)NCc3ccccc3)ccc21 (stereo not drawn),-4%,-3%,·
C/C(CC(=O)Nc1cc(Cl)ccc1Cl)=N\NC(N)=S,1µM*,1µM*,2.8µM*
CN1C(=O)/C(=N\OC(=O)c2cccc3ccccc23)c2ccccc21,3.2µM*,7.9µM*,16µM*
O=C(CNC(=O)C1CCCCC1)OC(C(=O)c1ccccc1)c1ccccc1 (stereo not drawn),·,·,3%
COc1ccc2[nH]c(=O)c(NC(N)=S)nc2c1,2.2µM*,1.3µM*,-9%
Cc1ccc(NC(=O)Cn2c(=O)c(C(F)(F)F)nc3ccccc32)cc1C,2%,-3%,·
O=C(Nc1ccc(F)cc1F)c1ccc(COc2c(F)c(F)cc(F)c2F)o1,-10%,2%,·
CCN(C(=O)CN1C(=O)c2ccccc2Sc2ccc(C(=O)OC)cc21)c1cccc(C)c1,3%,?,·
Cc1ccc(C)c(Cn2c(=O)n(Cc3ccccc3)c(=O)c3c2c2cc(C)ccc2n3C)c1,0%,3%,·
SMILES,Cruzain Triton,Cruzain inh noDet,Papain inh
O=C(NC(=S)Nc1cccc(Cl)c1N1CCCC1)c1ccc(-c2cccc([N+](=O)[O-])c2)o1,-3%,3.2µM*,8%
CCN(c1ccccc1)c1cc(C)nc2nc(C)nn12,-4%,3%,·
COc1cccc(OC)c1-c1nn2c(-c3n[nH]c4c3CCC4)nnc2s1,·,·,16µM*
CCn1nc(-c2ccccc2)nc2c(=O)n(C)c(=O)nc1-2,2.2µM*,1.3µM*,4%
CCn1cc(C(=O)NCCc2ccc(Cl)cc2)c(=O)c2cc(S(=O)(=O)N3CCc4ccccc4C3)ccc21,-3%,-2%,·
N#Cc1nc(Nc2cccc([N+](=O)[O-])c2)nc(NC2CCCC2)n1,·,·,2.8µM*
CC(C)C[C@H](N)c1nnc(S(=O)(=O)Cc2cccc(F)c2)o1,11µM*,13µM*,6%
CNC(=O)c1ccc2nc(-c3ccccc3)c(-c3ccccc3)nc2c1,·,·,-20%
O=C(Nc1ccc2c(c1)OCCO2)c1c(F)cccc1F,-1%,-13%,·
Cc1cccc(Nc2nc(C#N)nc(NC3CCCC3)n2)c1,·,·,0.45µM*
CCN(c1ccccc1)S(=O)(=O)c1ccc(Cl)c(NC(=O)COC(=O)c2cccc(OC)c2O)c1,-4%,?,·
CCOC(=O)c1ccc(NC(=O)CSc2nc3ncc(Br)c(C)c3[nH]2)cc1,-1%,-3%,·
O=C(Nc1ccc(N2CCCC2)cc1)c1ccc(Br)o1,?,7.9µM*,26%
CN(C)c1ccc(Nc2ncnc3c2c(-c2ccccc2)cn3-c2cccc(Cl)c2)cc1,8%,-3%,·
COc1ccc(NS(=O)(=O)c2cc(NC(=O)/C=C/c3cccs3)ccc2N2CCOCC2)cc1,-6%,?,·
CCOc1cccc(C(=O)Nc2nc(-c3ccc(S(=O)(=O)N4CCOCC4)cc3)cs2)c1,-7%,?,·
CNC(=O)c1[nH]cnc1C(=O)Nc1ccccc1C,2%,-6%,·

# Assay outcomes as filed in PubChem BioAssay.
